Compound activity deposited in PubChem BioAssay by several laboratories.
Sampled rows, rich in hits. Any-hit rate of the full collection: about 4.5%.
tim23-1 inh: tim23-1 yeast growth inhibition | S. cerevisiae tim23-1 growth, BacTiter-Glo luminescence, 24 h | inhibition, % at 20 µM | 1.3% of 330,000 active | AID 463212;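 active means growth inhibition of the mutant yeast at or above 50%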;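 further: temperature-sensitive mutant grown at 25 °C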
PfHsp90 set2: reduces growth (ATP signal) of yeast expressing P. falciparum Hsp90; S. cerevisiae expressing PfHsp90, BacTiter-Glo ATP, 48 h; yeast lacking PDR1 and PDR3 efflux regulators; inhibition, % at 9.4 µM; 0.32% of 310,000 active; AID 504621;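 active means every replicate shows inhibition above about 80%, whatever the replicate mean, limit read from the data; inconclusive means mean inhibition reaches the set limit but some replicate falls short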
TIM10 inh: TIM10 yeast growth inhibition. S. cerevisiae TIM10 strain growth, BacTiter-Glo luminescence, 24 h. inhibition, % at 10 µM. 1.4% of 330,000 active;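 active means inhibition of 40% or more at the single tested concentration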;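 further: wild-type TIM10 isogenic control strain grown at permissive 25 °C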
SKKanGAS inh: inhibitors of SKKanGAS S. pyogenes growth in kanamycin (SK-promoter or general growth effect). inhibition, % at 7.5 µM. AID 1662. BacTiter-Glo, 6 h. 1.3% of 300,000 active;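 active means mean replicate score, as percent of positive control median, at least 50; inconclusive means mean below 50 but one replicate at or above 50; inactive means mean and every replicate below 50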;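 further: strain carries kanamycin resistance gene driven by streptokinase promoter and grows in 40 µg/ml kanamycin; loss of luminescence reflects streptokinase promoter inhibition or plain growth inhibition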
tim10-1 inh: growth inhibitors of tim10-1 mutant yeast. S. cerevisiae tim10-1 ts strain growth, BacTiter-Glo, 24 h. inhibition, % at 20 µM. 2.2% of 330,000 active. AID 463190;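 active means inhibition of at least 40%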;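 further: mutant grown at 25 °C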
NLRP3 yeast inh: blocks the NALP3 inflammasome reconstituted in yeast; 0.39% of 330,000 active; inhibition, % at 10 µM; Yeast reconstituted NLRP3/ASC/caspase-1, beta-gal luminescence, 24 h; AID 2825;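 active means inhibition of 50% or more; inactive means inhibition below 50%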
tim10 confirm: TIM10 yeast growth inhibition, confirmed; shares compounds with TIM10 inh; S. cerevisiae tim10 strain growth, BacTiter-Glo luminescence, 24 h; inhibition, % at 10 µM; 63% of 4,600 active; AID 463215;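 active means inhibition of yeast growth at or above a set limit in either of two replicates at 10 µM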; further: this counterscreen used the strain with wild-type TIM10
Large screens that a line does not name were inactive (follow-up assays come after a bar, where shown).

CCOc1ccc(S(=O)(=O)N2CCCC(C(=O)Nc3cccc(C)c3)C2)cc1 (configuration not stated)	none
c1ccc(-c2onc3cc4c(cc23)OCCO4)cc1	TIM10 inh 44 | tim10 confirm 52
O=C(NC1CCCCCCC1)NC1CCCCC1	TIM10 inh 50 | tim10 confirm inactive
COc1ccc(CCn2c(-c3ccc(F)cc3)nc3c(c(=O)c4ccccc4n3C)c2=O)cc1OC	none (no result: PfHsp90 set2)
CC(=O)NCCc1ccc(S(=O)(=O)Nc2ccc(NC(=O)c3ccc(F)cc3)cc2)cc1	none
CN(CC(=O)Nc1ccccc1Cl)C(=O)COC(=O)c1ccc([N+](=O)[O-])s1	TIM10 inh 47.0 (no result: SKKanGAS inh) | tim10 confirm 52.4
Cc1nn(-c2ccccc2)c(N)c1N=Nc1ccc(Cl)cc1	TIM10 inh 44.1 | tim10 confirm 31.7
CCC(C)n1c(-c2ccco2)nc2nc3ccccc3nc21 (configuration not stated)	TIM10 inh 46.4 (no result: PfHsp90 set2) | tim10 confirm inactive
Cc1ccc([N+](=O)[O-])c(OCCN2C(=O)NC(C)(C)C2=O)c1	none
Cc1cccc(-c2nnc(SCC#N)n2-c2ccccc2)c1	none
Cc1onc(-c2ccccc2)c1C(=O)Nc1ccc(NC(=O)c2c(-c3ccccc3)noc2C)cc1	none
Cc1ccc(-c2nnc(N(C)C(=O)c3cccnc3)s2)cc1	TIM10 inh 42.4 | tim10 confirm inactive
CCOC(=O)N/N=C/c1ccccc1OCc1ccc(Cl)cc1	TIM10 inh 44 | tim10 confirm 33
CCCCOC(=O)c1ccc(NC(=S)NC(=O)c2ccco2)cc1	none
CC(C)c1nnc(NC(=O)C2CCCCC2)s1	none
COc1ccc(-n2ncc(Cl)c(Cl)c2=O)cc1	none (no result: PfHsp90 set2)
Cc1cccc(Cn2c(N3CCN(C)CC3)nc3c2c(=O)n(C)c(=O)n3C)c1	none
CCCN(CC(=O)Nc1ccccc1OC)C(=O)c1cc(-c2cccs2)nn1-c1ccccc1	none (no result: PfHsp90 set2)
O=C(CSc1nnc(-c2ccccn2)n1Cc1ccco1)c1ccc(Cl)cc1	none (no result: PfHsp90 set2)
CCN(CC(=O)Nc1ccc(N2CCOCC2)cc1)C(=O)c1ccc(C#N)cc1	none
OCC(Cc1ccccc1)Nc1c2ccccc2nc2ccccc12 (configuration not stated)	TIM10 inh 56.4 | tim10 confirm inactive
CC(=O)Nc1ccc(NS(=O)(=O)c2ccc(-c3cnc(C4CC4)o3)cc2)cc1	none
Cc1[nH][nH]c(=O)c1C(c1ccc(-c2cccc(C(=O)O)c2)o1)c1c(C)[nH][nH]c1=O	none
O=S(=O)(CCN1CCCCC1)Oc1ccc(Cl)cc1Cl	TIM10 inh 50 | tim10 confirm inactive
CCOc1cccc(CN2CCCC(C(=O)c3cc(Cl)ccc3OC)C2)c1O (configuration not stated)	none
Cc1ccc(C(=O)Oc2ccc(C(=O)COC(=O)C3CC(=O)N(Cc4ccco4)C3)cc2)cc1 (configuration not stated)	TIM10 inh 41 (no result: PfHsp90 set2) | tim10 confirm inactive
COc1ccc2oc(=O)c(-c3nnc(N)s3)cc2c1	TIM10 inh 62.4 | tim10 confirm 60.4
COC(=O)COc1ccc(S(=O)(=O)N2CCCCCC2)cc1C	none
O=C(Cc1cccs1)N(Cc1ccco1)C1(C(=O)NC2CCCCC2)CCCCC1	TIM10 inh 42.5 | tim10 confirm inactive
Cc1cccc(NC(=O)CNC(=O)c2ccc3nc[nH]c3c2)c1C	none
CC(C)c1ccc(S(=O)(=O)N2CCN(C(=S)NCc3ccco3)CC2)cc1	TIM10 inh 49.4 | tim10 confirm inactive
CCOC(=O)CN1C(=O)S/C(=C/c2ccc(N3CCCCC3)o2)C1=O	none
Cc1cc(C)c2c(N)c3ccccc3nc2n1	TIM10 inh 45 | tim10 confirm inactive
COc1ccc(S(=O)(=O)N2CCN(CCOc3ccccc3Cl)CC2)cc1OC	TIM10 inh 96.8 (no result: SKKanGAS inh) | tim10 confirm inactive
Cc1ccc(N2C(=O)CSC23C(=O)Nc2ccccc23)cc1 (configuration not stated)	none
Cc1ccc(S(=O)(=O)N2CCN(C(=O)CCC(=O)Nc3ccc(F)cc3F)CC2)cc1	none (no result: SKKanGAS inh)
O=C(NCc1nc(-c2ccc(Cl)cc2)no1)c1ccc2c(c1)OCO2	TIM10 inh 42.7 | tim10 confirm inactive
O=C(Nc1ccc(Cl)c(Cl)c1)O/N=C/c1ccncc1	TIM10 inh 43.0, SKKanGAS inh 56.2 | tim10 confirm inactive
O=[N+]([O-])c1cccc(/C=C/c2nc3ccc([N+](=O)[O-])cc3[nH]2)c1	TIM10 inh 54 | tim10 confirm 58
O=C(N/N=C/c1c(O)ccc2ccccc12)c1cccnc1	TIM10 inh 42 | tim10 confirm 37
CC(=O)c1c(C(C)=O)c(C)n(NC(=O)c2cccnc2)c1C	TIM10 inh 89 | tim10 confirm inactive
Cc1ccc(NC(=O)CN(C)C(=O)COc2c(Cl)cc(Cl)c3ccc(C)nc23)cc1	TIM10 inh 40 | tim10 confirm inactive
O=C(COC(=O)CC1CC2CCC1C2)Nc1ccc(F)cc1 (configuration not stated)	TIM10 inh 43.3 | tim10 confirm inactive
CC(C)C(=O)Nc1ncc(Cc2ccc(Cl)cc2)s1	TIM10 inh 47.1 | tim10 confirm 33.9
O=C(Nc1nc(-c2ccc3c(c2)OCO3)cs1)C1COc2ccccc2O1 (configuration not stated)	none
COc1ccc(C(=O)N[C@H](C(=O)OCc2nc3ccsc3c(=O)[nH]2)C(C)C)cc1	none
O=C(Nc1ccc(NC(=O)c2cccs2)cn1)c1ccccc1	TIM10 inh 42 | tim10 confirm 30
CCOC(=O)C1CCCN(C(=O)c2ccc3[nH]c4c(c3c2)CC(C)CC4)C1 (configuration not stated)	TIM10 inh 73 (no result: SKKanGAS inh) | tim10 confirm inactive
O=[N+]([O-])c1cccc(-c2cc(-c3cc(Br)ccc3O)[nH]n2)c1	TIM10 inh 46.8 | tim10 confirm 43.3
COc1ccc(C(=O)Nc2ccc(OCC(F)(F)C(F)F)c(C(F)(F)F)c2)cc1OC	TIM10 inh 44.6 | tim10 confirm inactive
CCOC(=O)CC1=NN(c2ccccc2)C(=O)/C1=C\c1ccc(OC)cc1OC	TIM10 inh 48 | tim10 confirm inactive
Cc1cc(NC(=O)CN2CCC(n3nnc4cc(C(F)(F)F)ccc43)CC2)no1	none
CCOC(=O)c1cnc(-n2nc(C)cc2C)nc1NCCO	none (no result: PfHsp90 set2)
